Source: PubChem BioAssay AID1159580 (chemical genetic matrix, 2015)
Where “and” joins values, the source holds several entries; their conditions need not be identical. Equal entries are not always repeated. The whole screen tested about 5,500 compounds, of which about 2,000 (36%) were called active. Inconclusive results (about 18%) are left out. Rule as the data show it: active = normalized growth mostly below about 0.91 (no sharp cut-off); inconclusive = no clear call, values can overlap the other calls; inactive = mostly above about 0.92. The list shows a part of the results.

Assay: chemical genetic growth profiling, strain panel (AID 1159580);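 also: tested at 20 µM; growth read once vehicle control cultures reached saturation at 30 °C; 1 = growth at the plate median or of vehicle wells; lower values mean less growth of the strain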
Conditions: S. cerevisiae deletion strains, growth OD

Measured: normalized growth

Oc1ccc2c(c1)OCC1(O)Cc3cc(O)c(O)cc3C21 (stereo unspecified)
inactive: locus YAL021C, strain ccr4, active compounds read low 1.03 | locus YAL026C, strain drs2, active compounds read low 1.03 | locus YAL030W, strain snc1, active compounds read low 1.02 | locus YBL061C, strain skt5, active compounds read low 1.03 | locus YBR009C, strain hhf1, active compounds read low 1.01 | locus YBR021W, strain FUR4, active compounds read low 1.04 | locus YBR023C, strain chs3, active compounds read low 1.03 | locus YBR171W, strain sec66, active compounds read low 1.04 | locus YBR229C, strain ROT2, active compounds read low 1.01 | locus YBR231C, strain swc5, active compounds read low 1.01 | locus YBR279W, strain paf1, active compounds read low 1.02 | locus YCL011C, strain gbp2, active compounds read low 1.03 | locus YCL016C, strain dcc1, active compounds read low 1.03 | locus YCL029C, strain bik1, active compounds read low 1.01 | locus YCL061C, strain MRC1, active compounds read low 1.02 | locus YCL069W, strain vba3, active compounds read low 1.03 | locus YCR088W, strain abp1, active compounds read low 1.02 | locus YDL005C, strain med2, active compounds read low 1.03 | locus YDL035C, strain GPR1, active compounds read low 1.03 | locus YDL040C, strain nat1, active compounds read low 1.02 | locus YDL074C, strain BRE1, active compounds read low 0.936 | locus YDL101C, strain DUN1, active compounds read low 0.958 | locus YDL185W, strain tfp1, active compounds read low 0.964 | locus YDL192W, strain arf1, active compounds read low 1.01 | locus YDR001C, strain nth1, active compounds read low 1.03 | locus YDR069C, strain doa4, active compounds read low 1.01 | locus YDR101C, strain arx1, active compounds read low 1.07 | locus YDR137W, strain rgp1, active compounds read low 1.15 | locus YDR150W, strain NUM1, active compounds read low 1 | locus YDR159W, strain sac3, active compounds read low 1.05 | locus YDR162C, strain NBP2, active compounds read low 0.976 | locus YDR195W, strain ref2 1.02 | locus YDR297W, strain sur2, active compounds read low 1.02 | locus YDR318W, strain mcm21, active compounds read low 0.98 | locus YDR334W, strain swr1, active compounds read low 1.03 | locus YDR335W, strain msn5, active compounds read low 1.01 | locus YDR388W, active compounds read low 0.978 | locus YDR392W, strain spt3, active compounds read low 1.03 | locus YDR502C, strain sam2, active compounds read low 0.996 | locus YEL003W, strain gim4, active compounds read low 1.02 | locus YEL037C, strain rad23, active compounds read low 1.02 | locus YEL061C, strain CIN8 (second series), active compounds read low 1.04 | locus YER015W, strain faa2, active compounds read low 1.01 | locus YER016W, strain bim1, active compounds read low 1.03 | locus YER110C, active compounds read low 0.996 | locus YER111C, strain swi4, active compounds read low 1.03 | locus YER155C, strain BEM2 (second series), active compounds read low 1.03 | locus YER155C, strain BEM2, active compounds read low 1.04 | locus YER167W, strain BCK2, active compounds read low 1.04 | locus YFR010W, strain ubp6, active compounds read low 1.02 | locus YGL078C, strain dbp3, active compounds read low 0.986 | locus YGL086W, strain mad1, active compounds read low 0.996 | locus YGL167C, strain pmr1, active compounds read low 1.02 | locus YGL173C, strain kem1, active compounds read low 1.03 | locus YGL227W, strain vid30, active compounds read low 1.04 | locus YGL240W, strain doc1, active compounds read low 1.02 | locus YGL248W, strain PDE1, active compounds read low 0.989 | locus YGL253W, strain hxk2, active compounds read low 1.02 | locus YGR078C, strain PAC10, active compounds read low 0.977 | locus YGR135W, strain pre9, active compounds read low 0.945 | locus YGR229C, strain SMI1, active compounds read low 0.968 | locus YGR252W, strain gcn5, active compounds read low 1.06 | locus YHR013C, strain ard1, active compounds read low 1.07 | locus YHR027C, strain rpn1, active compounds read low 1.02 | locus YHR030C, strain SLT2, active compounds read low 0.995 | locus YHR079C, strain IRE1 (second series), active compounds read low 0.993 | locus YHR079C, strain IRE1, active compounds read low 0.992 | locus YHR094C, strain hxt1, active compounds read low 1 | locus YHR129C, strain ARP1, active compounds read low 0.98 | locus YHR142W, strain chs7, active compounds read low 1.05 | locus YHR200W, strain rpn10, active compounds read low 1.01 | locus YIL066C, strain RNR3, active compounds read low 1.03 | locus YIL073C, strain SPO22, active compounds read low 0.964 | locus YIL125W, strain kgd1, active compounds read low 1.01 | locus YIR030C, strain dcg1, active compounds read low 1 | locus YJL092W, strain hpr5, active compounds read low 1.03 | locus YJL095W, strain BCK1 (second series), active compounds read low 1.02 | locus YJL095W, strain BCK1, active compounds read low 0.88 and 0.999 | locus YJL115W, strain asf1, active compounds read low 1.04 | locus YJL129C, strain trk1, active compounds read low 1.09 | locus YJL134W, strain LCB3, active compounds read low 1.01 | locus YJL154C, strain vps35, active compounds read low 1.03 | locus YJL164C, strain tpk1, active compounds read low 1.03 | locus YJL166W, strain qcr8, active compounds read low 1.02 | locus YJL168C, strain set2, active compounds read low 0.983 | locus YJL187C, strain SWE1 (second series), active compounds read low 0.922
